Assay results reported in PubChem BioAssay (NCATS).
Records with an inconclusive call do not appear. Active and inactive are the calls of the source. Calls follow the shape of the dose curve; as a rule, active = well fitted curve in the direction sought with a large enough effect; inconclusive = small, poorly fitted or top-dose-only effect, or another doubt; inactive = no such curve, though single readings can be large; an effect the other way counts as inactive or inconclusive.

Tests used:
[1] = biological target: Rap guanine nucleotide exchange factor 3 (Homo sapiens) (UniProt O95398); assay: Confirmatory qHTS for antagonist of cAMP-regulated guanine nucleotide exchange factor 3 (EPAC1) (AID 1645880); also: nearly all actives have a fitted effect of over 55% in size; also: potency is read from the fitted curve at half-maximal effect
Outline: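 Released BODIPY-GDP fluoresces less than Rap1-bound BODIPY-GDP; the signal is followed at 480/540 nm at 5-min intervals over 30 min, after 5 min at room temperature. Reactions contain 100 nM EPAC1, 250 nM RAP1B-BODIPY-GDP and 50 uM GDP; results are normalized to ATA and DMSO.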

[2] = biological target: Rap guanine nucleotide exchange factor 3 (Homo sapiens) (UniProt O95398); assay: Confirmatory qHTS for agonist of cAMP-regulated guanine nucleotide exchange factor 3 (EPAC1) (AID 1645881); also: nearly all actives have a fitted effect of over 75% in size; also: potency is read from the fitted curve at half-maximal effect;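 as to activation: EPAC1 catalysed release of BODIPY-GDP from Rap1B seen as fluorescence loss; 100% = effect of cAMP agonist control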
[3] = biological target: Rap guanine nucleotide exchange factor 4 (Homo sapiens) (UniProt Q8WZA2); assay: Confirmatory qHTS for agonist of cAMP-regulated guanine nucleotide exchange factor 4 (EPAC2) (AID 1645884);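 also: nucleotide exchange releases bodipy-GDP from Rap1 and this lowers its fluorescence; nearly all actives have a fitted effect of over 65% in size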; also: potency is read from the fitted curve at half-maximal effect; as to activation: % is scaled to controls: 0 for no effect and ±100 for the full control effect
[4] = biological target: Rap guanine nucleotide exchange factor 4 (Homo sapiens) (UniProt Q8WZA2); assay: Confirmatory qHTS for antagonist of cAMP-regulated guanine nucleotide exchange factor 4 (EPAC2) (AID 1645885); also: nearly all actives have a fitted effect of over 25% in size; also: potency is read from the fitted curve at half-maximal effect; as to activity change, negative = inhibition: % is scaled to controls: 0 for no effect and ±100 for the full control effect
[5] = biological target: Rap guanine nucleotide exchange factor 3 (Homo sapiens) (UniProt O95398); assay: Counterscreen qHTS for agonist of cAMP-regulated guanine nucleotide exchange factor 3 (EPAC1) (AID 1645889); also: nearly all actives have a fitted effect of over 40% in size; also: potency is read from the fitted curve at half-maximal effect; as to activation: % of control where 0% means no effect
Outline: (§1)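 Rap1B–BODIPY-GDP (250 nM) with 50 uM GDP; compounds pin-transferred to 9.74 nM–152 uM final (activator) or from 7.32 nM upwards (inhibitor). Fluorescence Ex/Em 480/540 nm read at 5 and 30 min, then after adding cAMP or buffer, at room temperature.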

[6] = biological target: Rap guanine nucleotide exchange factor 3 (Homo sapiens) (UniProt O95398); assay: Counterscreen qHTS for antagonist of cAMP-regulated guanine nucleotide exchange factor 3 (EPAC1) (AID 1645888); also: % of control where 0% means no effect
Outline: as §1

[7] = qHTS for Inhibitors of the vitamin D receptor (VDR): Hit Validation using a Texas Red Assay (AID 602201); also: potency is read from the fitted curve at half-maximal effect
Outline: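 Fluorescence polarization with 1.5 uM VDR-LBD, LG19078 and 7 nM Texas Red (final). After 2 hours at ambient temperature, read at Ex 595 nm/Em 615 nm.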

[8] = biological target: Tumor susceptibility gene 101 protein (Homo sapiens) (UniProt Q99816); assay: qHTS Assay for Iinhibitors of HIV-1 Budding by Blocking the Interaction of PTAP/TSG101: Hit Validation (AID 651600); also: potency is read from the fitted curve at half-maximal effect; nearly all actives have a fitted effect of over 70% in size
Outline: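 Fluorescence polarization binding assay: Tsg101 binding domain (10 uM) mixed with compounds and FITC-labeled PTAP peptide (50 nM) in HEPES pH 7.5, 0.15 M NaCl, 0.01% Tween 20, EDTA, TCEP; 20 min at r.t.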

Rap guanine nucleotide exchange factor 4 (Homo sapiens), sequence (Q8WZA2 whole entry, looked up): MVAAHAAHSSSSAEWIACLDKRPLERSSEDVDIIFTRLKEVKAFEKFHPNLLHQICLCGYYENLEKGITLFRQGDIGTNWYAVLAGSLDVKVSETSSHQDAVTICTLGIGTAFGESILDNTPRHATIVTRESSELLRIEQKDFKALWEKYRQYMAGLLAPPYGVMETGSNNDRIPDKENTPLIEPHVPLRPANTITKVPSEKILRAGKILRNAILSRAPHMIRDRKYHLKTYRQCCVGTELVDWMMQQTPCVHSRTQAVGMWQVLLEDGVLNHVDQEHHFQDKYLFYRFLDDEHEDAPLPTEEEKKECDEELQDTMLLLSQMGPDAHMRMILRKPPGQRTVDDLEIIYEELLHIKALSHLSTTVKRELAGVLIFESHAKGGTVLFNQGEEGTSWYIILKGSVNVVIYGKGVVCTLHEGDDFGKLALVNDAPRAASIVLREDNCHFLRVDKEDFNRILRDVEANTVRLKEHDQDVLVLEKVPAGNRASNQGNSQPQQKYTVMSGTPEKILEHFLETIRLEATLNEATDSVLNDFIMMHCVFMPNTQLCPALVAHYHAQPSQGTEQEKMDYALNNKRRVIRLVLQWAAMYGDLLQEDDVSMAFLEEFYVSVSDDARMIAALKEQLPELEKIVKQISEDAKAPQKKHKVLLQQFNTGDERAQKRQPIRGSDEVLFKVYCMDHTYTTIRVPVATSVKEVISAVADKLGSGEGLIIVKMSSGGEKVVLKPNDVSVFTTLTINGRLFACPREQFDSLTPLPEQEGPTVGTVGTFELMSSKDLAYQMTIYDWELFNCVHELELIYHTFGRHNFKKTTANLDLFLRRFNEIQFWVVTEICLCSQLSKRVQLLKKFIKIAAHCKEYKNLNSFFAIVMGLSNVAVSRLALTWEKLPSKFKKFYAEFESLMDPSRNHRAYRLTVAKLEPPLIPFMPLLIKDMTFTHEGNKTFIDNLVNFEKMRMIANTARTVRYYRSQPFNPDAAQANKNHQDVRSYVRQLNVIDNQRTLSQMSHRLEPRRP
Rap guanine nucleotide exchange factor 3 (Homo sapiens), sequence (O95398 whole entry, looked up): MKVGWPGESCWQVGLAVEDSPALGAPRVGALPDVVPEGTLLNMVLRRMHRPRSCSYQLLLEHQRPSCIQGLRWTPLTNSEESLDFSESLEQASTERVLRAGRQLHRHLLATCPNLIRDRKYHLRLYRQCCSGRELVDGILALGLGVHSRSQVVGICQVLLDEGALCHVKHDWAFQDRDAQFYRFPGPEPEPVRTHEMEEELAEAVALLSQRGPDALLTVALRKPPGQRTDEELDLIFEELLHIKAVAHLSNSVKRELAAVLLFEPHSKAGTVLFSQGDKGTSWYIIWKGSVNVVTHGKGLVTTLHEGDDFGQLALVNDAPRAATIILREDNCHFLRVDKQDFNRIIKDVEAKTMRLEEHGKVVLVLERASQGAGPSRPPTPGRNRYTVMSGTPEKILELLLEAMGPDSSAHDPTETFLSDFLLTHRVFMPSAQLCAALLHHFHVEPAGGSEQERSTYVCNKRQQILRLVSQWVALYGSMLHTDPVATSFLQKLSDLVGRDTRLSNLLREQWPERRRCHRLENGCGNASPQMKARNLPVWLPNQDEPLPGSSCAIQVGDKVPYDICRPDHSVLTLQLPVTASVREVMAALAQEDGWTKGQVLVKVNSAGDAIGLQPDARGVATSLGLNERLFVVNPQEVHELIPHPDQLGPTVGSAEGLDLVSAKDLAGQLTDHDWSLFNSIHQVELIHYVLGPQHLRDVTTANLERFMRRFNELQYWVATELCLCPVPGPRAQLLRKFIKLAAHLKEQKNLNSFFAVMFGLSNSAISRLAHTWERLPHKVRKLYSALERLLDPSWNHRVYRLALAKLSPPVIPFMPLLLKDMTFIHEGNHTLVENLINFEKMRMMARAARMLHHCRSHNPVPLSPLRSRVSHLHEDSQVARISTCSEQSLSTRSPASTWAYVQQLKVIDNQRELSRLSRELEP
Tumor susceptibility gene 101 protein (Homo sapiens), sequence (Q99816 whole entry, looked up, the tested form may be a part): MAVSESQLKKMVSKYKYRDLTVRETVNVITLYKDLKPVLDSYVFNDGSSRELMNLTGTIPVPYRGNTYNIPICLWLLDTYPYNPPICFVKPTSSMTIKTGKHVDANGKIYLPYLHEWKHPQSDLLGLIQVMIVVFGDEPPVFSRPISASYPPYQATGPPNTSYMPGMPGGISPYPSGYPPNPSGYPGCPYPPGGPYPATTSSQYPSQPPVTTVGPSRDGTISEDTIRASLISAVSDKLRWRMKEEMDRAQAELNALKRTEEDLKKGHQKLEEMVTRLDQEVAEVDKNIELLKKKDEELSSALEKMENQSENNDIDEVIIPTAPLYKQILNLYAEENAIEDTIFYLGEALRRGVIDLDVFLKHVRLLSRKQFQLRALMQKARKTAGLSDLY

CN1C(=O)/C(=C/c2cccn2-c2ccc3ccccc3c2)C(=O)NC1=S
active: Potency [1] 33.8 µM
inactive: Potency [2] | Potency [3] | Potency [4] | Potency [5]

COC(=O)N1C(c2ccccc2)C1c1ccccc1 (stereo not given)
inactive: Potency [1] | Potency [2] | activation [3] 10.2% [at 17.1 µM, percent relative to cAMP agonist control] | activity change, negative = inhibition [6] 4.2% [at 30.8 µM]

Cc1ccccc1N1C(=O)NC(=O)/C(=C\c2ccc3c(c2)CCCN3Cc2ccccc2)C1=O
inactive: Potency [2] | Potency [3] | outcome [6]
active: Potency [7] 28.2 µM | Potency [1] 16.9 µM

CCOC(=O)C1CCCN(c2ccc([N+](=O)[O-])c3nonc23)C1 (stereo not given)
active: Potency [2] 112 µM | Potency [3] 100 µM | Potency [5] 39.8 µM
inactive: Potency [1] | Potency [4]

COC(=O)C1=C(c2cc3ccccc3s2)C[C@@H]2CC[C@H]1N2C(=O)NCc1ccc(C(F)(F)F)cc1
inactive: Potency [1] | Potency [2] | Potency [3] | Potency [4] | Potency [5]

Cn1cccc1/C=C1\C(=O)NC(=O)N(Cc2ccccc2)C1=O
inactive: Potency [2] | Potency [3] | Potency [4]

Cc1cccc(OCCn2cccc2/C=C2/C(=O)NC(=O)N(Cc3ccco3)C2=O)c1
inactive: Potency [2] | Potency [3] | Potency [4] | outcome [6]

CCOC(=O)[C@]12Cc3cc(Cl)ccc3[C@H]1N(Cc1ccccc1)C(=O)c1ccccc12
inactive: Potency [2] | Potency [3] | Potency [4]

O=c1[nH]c(=S)n(-c2ccc(Cl)cc2)c(O)c1C=Nc1ccc(N2CCOCC2)cc1
inactive: Potency [1] | Potency [3] | Potency [4] | Potency [5]

Cc1cc2ccccn2c1C(C[N+](=O)[O-])c1c(F)cccc1Cl (stereo not given)
active: Potency [4] 15.1 µM
inactive: Potency [2] | Potency [3] | outcome [6]

Cc1ccc(OCCn2cccc2/C=C2/C(=O)NC(=O)N(Cc3ccco3)C2=O)cc1
inactive: Potency [2] | Potency [3] | Potency [4] | outcome [6]

Nc1ccc2nonc2c1[N+](=O)[O-]
inactive: Potency [1] | outcome [6]
active: Potency [8] 14.6 µM | Potency [3] 112 µM | Potency [4] 47.8 µM | Potency [5] 63.1 µM

CC(c1ccccc1)(c1ccccc1)c1ccncc1
inactive: Potency [2] | activation [3] 0% [at 17.1 µM, percent relative to cAMP agonist control] | activity change, negative = inhibition [4] -28.4% [at 12.7 µM] | activity change, negative = inhibition [6] -6.49% [at 30.8 µM]

COc1ccc(-n2c(/C=C/c3ccc(O)c(O)c3)nc3ccccc3c2=O)cc1
inactive: Potency [2] | Potency [3] | Potency [4] | outcome [6]

CCN(CC)c1ccc(N=Cc2c(O)n(CCc3ccc(OC)c(OC)c3)c(=O)[nH]c2=O)cc1
inactive: Potency [1] | activity change, negative = inhibition [4] -5.1% [at 12.7 µM] | activity change, negative = inhibition [6] -17.1% [at 30.8 µM]

CC(C)N1C(=O)/C(=C/C=C/c2ccco2)C(=O)N(Cc2ccco2)C1=O
inactive: Potency [1] | activation [3] 13% [at 17.1 µM, percent relative to cAMP agonist control] | activity change, negative = inhibition [4] 22.6% [at 12.7 µM] | activity change, negative = inhibition [6] 52.4% [at 30.8 µM]

CCOC(=O)c1[nH]c2ccc(OC)cc2c1C(SCC(=O)O)c1ccc(C(F)(F)F)cc1 (stereo not given)
inactive: Potency [2] | activation [3] 2.9% [at 17.1 µM, percent relative to cAMP agonist control] | activity change, negative = inhibition [4] -9.73% [at 12.7 µM] | activity change, negative = inhibition [6] -0.779% [at 30.8 µM]

COc1cccc(N2C(=O)NC(=O)/C(=C\c3cn(C)c4ccccc34)C2=O)c1
inactive: Potency [1] | Potency [4] | outcome [6]
active: Potency [3] 100 µM

COc1ccccc1-n1c(-c2cccs2)nc2ccccc2c1=O
inactive: Potency [1] | Potency [2] | Potency [4] | outcome [6]

Cc1ccc(-n2c(O)c(C=NCc3ccco3)c(=O)[nH]c2=S)cc1C
inactive: Potency [2] | Potency [3] | Potency [4] | outcome [6]

Nc1cc(Cl)c2nonc2c1[N+](=O)[O-]
inactive: Potency [2] | activation [3] 5.26% [at 17.1 µM, percent relative to cAMP agonist control] | activity change, negative = inhibition [4] 1.82% [at 12.7 µM]

Cc1cccc(-c2nc(CN3C(=O)CN=C(c4ccccc4)c4ccccc43)c(C)o2)c1
inactive: Potency [2] | Potency [3] | activity change, negative = inhibition [4] 48.3% [at 12.7 µM]

O=C1CN=C(c2ccccc2)c2cc(Cl)ccc2N1Cc1ccc(Cl)cc1
inactive: Potency [1] | Potency [3] | activity change, negative = inhibition [4] 1.14% [at 12.7 µM] | outcome [6]

Cc1ccccc1OCC(=O)N1CCN(CCc2ccccn2)CC1
inactive: Potency [1] | Potency [3] | activity change, negative = inhibition [4] 1.52% [at 12.7 µM] | outcome [6] | Potency [5]

CCCCN1C(=O)/C(=C/c2ccc(N(C)C)cc2)C(=O)N(Cc2ccco2)C1=O
inactive: Potency [2] | activation [3] 15.2% [at 17.1 µM, percent relative to cAMP agonist control] | activity change, negative = inhibition [4] 35.5% [at 12.7 µM] | activity change, negative = inhibition [6] 25.6% [at 30.8 µM]

O=c1[nH]c(=O)n(-c2cccc(F)c2)c(O)c1/C=C1\C=Nc2ccccc21
inactive: Potency [1] | Potency [3] | Potency [4] | outcome [6] | Potency [5]

COCCNC(=O)Cn1cc(/C=C2\C(=O)NC(=O)N(c3ccccc3F)C2=O)c2ccccc21
inactive: Potency [2] | Potency [3] | Potency [4]

COC1C(C)OC(OC2CC(C)(O)Cc3cc4c(c(O)c32)C(=O)c2c(O)cc3c(c2C4=O)OC2OC3(C)C(O)C(N(C)C)C2O)C(OC)C1(C)OC (stereo not given)
inactive: Potency [1] | activation [3] 18.7% [at 17.1 µM, percent relative to cAMP agonist control] | activity change, negative = inhibition [4] 15.2% [at 12.7 µM] | activity change, negative = inhibition [6] 87.2% [at 30.8 µM]

CCOC(=O)c1cc(CC)sc1/N=C/C1C(=O)NC(=S)NC1=O
inactive: Potency [1] | activity change, negative = inhibition [4] -21.4% [at 12.7 µM]

CCOC(=O)[C@]12Cc3cc(OC)ccc3[C@H]1N(Cc1ccccc1)C(=O)c1ccccc12
inactive: Potency [2] | Potency [3] | outcome [6]
active: Potency [4] 19 µM
